Experimental data reported in PubChem BioAssay (NCI).
Several values for one entry are separate records, joined by “and”; a condition that tells them apart may be missing. Equal values may be shown once. This is part of a sample that, as a whole, favours compounds with a hit. Of some 83,000 tested, about 20% had one in any assay.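 Compound tested at a single concentration for 48 hours in 96-well plates; a percent growth value below 10 was scored as active.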 Unmarked numbers belong to inactive results. Activity calls are given as the source filed them.

Test system: MDA-MB-468 breast
Assay: NCI-60 one-dose screen, 48 h (100 = growth as untreated, 0 = no growth, -100 = all killed)
Details: 10 µM unless noted
Description: Growth inhibition of the MDA-MB-468 human Breast tumor cell line is measured as a screen for anti-cancer activity. Cells are grown in 96 well plates and exposed to the test compound for 48 hours. Compounds are tested at a single concentration, which is 10^-5 M for most compounds. The reported endpoint is percent growth (GI% or GIPRCNT), where numbers from 0 - 100% represent growth inhibition, and numbers from -100% - 0 represent cell death. For example, a value of 40 represents 60% growth inhibition. A value of 0 means no net growth occurred over the course of the experiment. A value of -40 indicates 40% of cells at the beginning of the experiment died by the end of the experiment. A value of -100 means all cells are dead at the end of the experiment.
NCI-60 Human Tumor Cell Lines Screen was performed using the standard one-dose NCI protocol, which is described in more detail at https://dtp.cancer.gov/discovery_development/nci-60/default.htm.
Compounds with GIPRCNT values below 10 were considered active. Activity score was based on GIPRCNT using the following formula: […]
Score is 0 for GIPRCNT values of 100 or above, 50 for GIPRCNT values of 0, and 100 for GIPRCNT values of -100.

Structure (SMILES)	growth
O=C(Nc1ccc(Cl)c(Cl)c1)Nc1ccccc1O	0.995% (active)
c1cn2cc(-c3ccc4cn[nH]c4c3)nc(Nc3ccc(N4CCOCC4)cc3)c2n1	61.8%
COc1cc(C(=O)NNC(=O)c2ccccc2C(=O)O)cc(OC)c1OC	48.6%
Cc1nc2cc(Nc3nc(Nc4ccc(F)cc4)nc(-c4ccc(Cl)cc4)n3)ccc2n1Cc1ccccc1	74.3%
COc1cc2ncnc(Oc3cccc(NC(=O)Nc4cc(C(C)(C)C(F)(F)F)on4)c3)c2cc1OC	12.4%
CCN(CC)c1cc(N)c(Cc2c(N)cc(N(CC)CC)cc2Cl)c(Cl)c1	-15.8% (active)
CCc1nc(N)nc(N)c1C#CC(C)c1ccc(-c2ccncc2)cc1Cl (stereo not given)	5.88% (active)
COCCOC(C)C(/C=N/NC(N)=S)=N/NC(N)=S (stereo not given)	7.98% (active)
COC(=O)C(N)CC(C)C (stereo not given)	98%
CCOC(=O)c1c(C)oc2ncnc(Nc3ccc(C(=O)NCCc4ccccc4)cc3)c12	90.7%
ClC1=C(Cl)C(Cl)=C(Cl)C1=Cc1ccccc1	-80.7% (active)
CC(C)(C)Nc1nc2c(OCCc3ccccc3)cccn2c1-c1ccc(O)cc1	26%
CCN(CC)CCCC(C)Nc1ccnc2ccc(Oc3ccccc3)cc12 (stereo not given)	54.7%
Cc1ccc(/C=C2\COc3ccc(O)c(O)c3C2=O)cc1	-18.5% (active)
Cc1ccc(NC(=O)COC(=O)c2ccc(S(=O)(=O)N3CCCCCC3)cc2)cc1	92.9%
N#CC(=C1SCS1)[N+](=O)[O-]	-4.62% (active)
Cc1cccc2c3c(sc12)C(c1ccc(Cl)cc1)C(C#N)=C(N)O3 (stereo not given)	17.3%
COc1ccc(OC)c(C(=O)Nc2cccc(-c3cc(=O)c4ccccc4o3)c2)c1	92.9%
C=C1C(=O)O[C@H]2[C@H]1CC/C(COC(=O)OC/C1=C/CC[C@@]3(C)O[C@H]3[C@H]3OC(=O)[C@@H](CN(C)C)[C@@H]3CC1)=C\CC[C@@]1(C)O[C@@H]21	-14% (active)
CC1(C)CC(=O)c2c(nn(-c3ccc(Br)cc3)c2-c2cn(-c3ccccc3)nc2-c2cccnc2)C1	107%

Structure (SMILES)	growth
COc1ccc(/C=N/C2=C(C#N)C(c3ccccc3[N+](=O)[O-])c3ccc4ccccc4c3O2)cc1 (stereo not given)	104%
Cc1c(C(N)=O)sc2c1c(=O)n(Cc1ccccc1)c1nnc(SCC(=O)Nc3ccc(Cl)cc3)n21	39.6%
Clc1ccc2c(NC3CCC(NC4CCCCC4)CC3)ccnc2c1 (stereo not given)	-7.22% (active)
CCOC(=O)C1(Cc2ccccc2)CCN(Cc2cccc(OC)c2O)CC1	-9.39% (active)
N/C(=N\N=C\c1ccc2c(c1)OCO2)N/N=C\c1ccc2c(c1)OCO2	98.9%
COc1ccc(/C=C2\COc3ccc(O)c(O)c3C2=O)cc1	-8.03% (active)
CNc1ccc2nc3ccc(=[N+](C)C)cc-3sc2c1	-48.1% (active) and -39.5% (active)
CN(c1ccc(Br)cc1)S(=O)(=O)c1ccc(-c2cnc(C3CC3)o2)cc1	11.7%
COc1ccc(NC(=O)COc2ccccc2)c(C(N)=O)c1	16.6%
O=C(CCl)N(C1CCCCC1)C1CCCCC1	91.5%
O=C(Nc1ncc(Cc2ccccc2Cl)s1)c1ccc2c(c1)OCCO2	18.5%
C#C[C@]1(O)CC[C@H]2[C@@H]3CC=C4c5sc(Nc6cc(C)cc(C)n6)nc5CC[C@]4(C)[C@H]3CC[C@@]21C	-39.3% (active)
CS(=O)(=O)c1nccc(-c2c(-c3cccc(OCc4ccc(Cl)c(C(F)(F)F)c4)c3)nc3sccn23)n1	-66.1% (active)
CNCc1cccc2c1OCCOCCN(C)C(=O)CN(C)S(=O)(=O)c1ccc(cc1)-c1cnc(N)c(n1)C(=O)N2	-49.3% (active)
Cn1ccnc1C(=O)/C=C/c1ccc(CNC(=O)c2ccc(S(F)(F)(F)(F)F)cc2)cc1	23.3%
CC(=O)Oc1csc(N(C(C)=O)c2cccc(C(F)(F)F)c2)n1	92.1%
C=CC(=O)Nc1cccc(Nc2nc(Nc3ccc(OCCOC(F)F)cc3)ncc2F)c1	-27.9% (active)
COc1ccc(NC(=O)CSc2nc(-c3ccc(OC)c(OC)c3)cc(-c3cc(OC)c(OC)c(OC)c3)n2)cc1	110%
COc1ccc(/C=C/C(=O)Nc2ccc(-c3nc4ccc(F)cc4s3)cc2)cc1	-12.9% (active)
CS(=O)(=O)c1ccc(N/N=C/c2c(-c3ccc(S(C)(=O)=O)cc3)[nH]c3ccc(F)cc23)cc1	64.3%
